# Measurements: the antibiotic and cytotoxicity screens of Wong et al. (2023)
# Screen size: about 39,000 compounds; about 3,300 (8.5%) were called active. For the sample, actives were picked, then their nearest neighbours and some compounds at random.
# Tested on: HepG2
# Test: cytotoxicity call (relative viability < 0.9)
# Conditions: 10 µM
row,Structure (SMILES),cytotoxicity call
1,C[C@@H]1CN([C@H](C)CO)C(=O)c2cc(NC(=O)C3CCCCC3)ccc2O[C@@H](C)CCCCO[C@H]1CN(C)C(=O)c1ccccc1,inactive
2,C[C@@H]1CCCCO[C@@H](CN(C)C(=O)Nc2ccc(F)cc2)[C@H](C)CN([C@H](C)CO)C(=O)c2cc(NS(=O)(=O)c3ccc(Cl)cc3)ccc2O1,active
3,Cc1ccc(S(=O)(=O)Nc2ccc3c(c2)C(=O)N([C@H](C)CO)C[C@H](C)[C@H](CN(C)Cc2ccc4c(c2)OCO4)OCCCC[C@@H](C)O3)cc1,inactive
4,COc1ccc(S(=O)(=O)N(C)C[C@H]2OCCCC[C@@H](C)Oc3ccc(NC(=O)Nc4ccc(C(F)(F)F)cc4)cc3C(=O)N([C@H](C)CO)C[C@@H]2C)cc1,inactive
5,C[C@H]1CN([C@@H](C)CO)C(=O)Cc2cc(NC(=O)Nc3ccc(C(F)(F)F)cc3)ccc2O[C@H]1CN(C)C(=O)NC1CCCCC1,inactive
6,COc1ccccc1NC(=O)N(C)C[C@@H]1Oc2ncc(C#CCN(C)C)cc2C(=O)N([C@H](C)CO)C[C@@H]1C,inactive
7,COC(=O)C1C(O)CCC2CN3CCc4c([nH]c5ccccc45)C3CC21.Cl (centres undefined),inactive
8,C[C@H](CO)N1C[C@H](C)[C@@H](CN(C)S(=O)(=O)c2ccc(Cl)cc2)Oc2ccc(NC(=O)Nc3cccc4ccccc34)cc2CC1=O,inactive
9,C[C@H]1CN([C@@H](C)CO)C(=O)c2cccc(NC(=O)Nc3ccccc3)c2O[C@H]1CN(C)Cc1ccc(-c2ccccc2)cc1,inactive
10,C[C@@H]1CN([C@@H](C)CO)C(=O)c2cc(NC(=O)CCC(F)(F)F)ccc2O[C@@H](C)CCCCO[C@@H]1CN(C)Cc1ccc(C(=O)O)cc1,inactive
11,C[C@H](CO)N1C[C@H](C)[C@H](CN(C)S(C)(=O)=O)Oc2ccc(NC(=O)NC3CCCCC3)cc2CC1=O,inactive
12,C[C@H]1CCCCO[C@@H](CN(C)C(=O)Nc2ccc(C(F)(F)F)cc2)[C@@H](C)CN([C@@H](C)CO)C(=O)c2cc(NC(=O)Nc3ccccc3)ccc2O1,inactive
13,Cc1noc(C)c1NC(=O)N(C)C[C@H]1Oc2c(NC(=O)Cn3cnnn3)cccc2C(=O)N([C@H](C)CO)C[C@@H]1C,inactive
14,COc1ccc(S(=O)(=O)N(C)C[C@@H]2Oc3ccc(NC(=O)Cc4ccccc4)cc3CC(=O)N([C@H](C)CO)C[C@@H]2C)cc1,active
15,CCS(=O)(=O)N1CC[C@]2(CC1)CN([C@H](CO)c1[nH]c3cc(ccc3c12)OC)S(=O)(=O)c1cn(cn1)C,inactive
16,CC(C)NC(=O)N(C)C[C@@H]1Oc2c(NS(=O)(=O)c3ccc(Cl)cc3)cccc2C(=O)N([C@H](C)CO)C[C@H]1C,inactive
17,C/C=C/c1cccc(-c2nc(C(=O)NCc3cccc(OC)c3)cc3c2[C@@H](CCO)N([S@](=O)C(C)(C)C)C3)c1,inactive
18,CS(=O)(=O)c1ccc(C(O)C(CO)NC(=O)C(Cl)Cl)cc1 (centres undefined),inactive
19,COc1ccc(S(=O)(=O)N(C)C[C@@H]2Oc3c(NC(=O)c4ccncc4)cccc3C(=O)N([C@@H](C)CO)C[C@H]2C)cc1,inactive
20,C[C@H](CO)N1C[C@H](C)[C@H](CN(C)Cc2ccc(Cl)c(Cl)c2)Oc2c(NC(=O)Nc3cccc4ccccc34)cccc2C1=O,inactive
21,C[C@@H]1CN([C@H](C)CO)C(=O)CCCn2nncc2CO[C@H]1CN(C)S(=O)(=O)c1ccc(Oc2ccccc2)cc1,inactive
22,C[C@@H]1CN([C@@H](C)CO)C(=O)Cc2cc(NC(=O)Nc3ccc(C(F)(F)F)cc3)ccc2O[C@H]1CN(C)Cc1ccncc1,inactive

row,Structure (SMILES),cytotoxicity call
1,COc1ccc(CN(C)C[C@H]2Oc3c(NS(=O)(=O)c4cn(C)cn4)cccc3C(=O)N([C@H](C)CO)C[C@@H]2C)cc1,inactive
2,C[C@@H]1CN([C@H](C)CO)C(=O)c2cc(NC(=O)CCC(F)(F)F)ccc2O[C@@H](C)CCCCO[C@@H]1CN(C)Cc1ccc(C(F)(F)F)cc1,inactive
3,C[C@@H]1CN([C@H](C)CO)C(=O)Cc2cc(NC(=O)Cn3cnnn3)ccc2O[C@H]1CN(C)S(=O)(=O)c1ccc(Cl)cc1,inactive
4,Cc1noc(C)c1S(=O)(=O)Nc1ccc2c(c1)C(=O)N([C@@H](C)CO)C[C@H](C)[C@@H](CN(C)Cc1ccc(C(F)(F)F)cc1)OCCCC[C@@H](C)O2,inactive
5,COc1ccc(NC(=O)Nc2ccc3c(c2)C(=O)N([C@@H](C)CO)C[C@@H](C)[C@@H](CN(C)Cc2ccc(Cl)c(Cl)c2)OCCCC[C@@H](C)O3)cc1,active
6,C[C@@H]1CN([C@@H](C)CO)C(=O)c2c(c3ccccc3n2C)-c2ccccc2CO[C@H]1CN(C)C(=O)Nc1cccc(C(F)(F)F)c1,active
7,Cc1ccccc1/C=C(\C#N)c1nc(-c2ccccc2)cs1,active
8,C[C@H]1CN([C@@H](C)CO)C(=O)Cc2cc(NC(=O)NC3CCCCC3)ccc2O[C@@H]1CN(C)C(=O)Nc1cccc2ccccc12,inactive
9,CN(C)Cc1cn(CC[C@@H]2CC[C@H](N)[C@@H](CO)O2)nn1,inactive
10,O=C(C[C@@H]1CC[C@@H]2[C@H](COC[C@H](O)CN2C(=O)Nc2cccc(F)c2)O1)NCCCN1CCOCC1,inactive
11,C[C@H]1CN([C@@H](C)CO)C(=O)c2cc(NC(=O)Nc3ccccc3)ccc2O[C@H]1CN(C)Cc1ccc(C(=O)Nc2ccccc2N)cc1,inactive
12,CCOC(=O)[C@@H](N)Cc1ccc(O)c(O)c1,inactive
13,C[C@H](CO)N1C[C@H](C)[C@H](CN(C)C(=O)c2cnccn2)Oc2ncc(/C=C/c3ccccc3)cc2C1=O,inactive
14,C[C@H](CO)N1C[C@H](C)[C@@H](CN(C)C(=O)Nc2cccc3ccccc23)OCCCC[C@H](C)Oc2ccc(NC(=O)c3ccccc3)cc2C1=O,inactive
15,CCOC(=O)CCn1cc(F)c(=O)[nH]c1=O,inactive
16,C[C@@H]1CCCCO[C@H](CN(C)Cc2ccc3c(c2)OCO3)[C@@H](C)CN([C@@H](C)CO)C(=O)c2cc(NS(=O)(=O)c3ccccc3)ccc2O1,inactive
17,COc1ccc(CNC(=O)C[C@@H]2C[C@H]3c4cc(NS(=O)(=O)c5ccc(F)cc5)ccc4O[C@H]3[C@@H](CO)O2)cc1,inactive
18,COCCN1C[C@H]2CN(Cc3nccn3C)C[C@H]2C1=O,inactive
19,C[C@@H]1CN([C@@H](C)CO)C(=O)Cc2cc(NC(=O)Cc3ccccc3)ccc2O[C@@H]1CN(C)Cc1ccc(Oc2ccccc2)cc1,active
20,CC(C)NC(=O)N(C)C[C@@H]1Oc2c(NC(=O)Nc3ccc4c(c3)OCO4)cccc2C(=O)N([C@H](C)CO)C[C@@H]1C,inactive
21,Cc1noc(C)c1S(=O)(=O)Nc1ccc2c(c1)C(=O)N([C@H](C)CO)C[C@H](C)[C@@H](CN(C)C(=O)Nc1ccccc1)O2,inactive
22,N[C@@H](Cn1ccc(=O)n(Cc2ccccc2C(=O)O)c1=O)C(=O)O,inactive

row,Structure (SMILES),cytotoxicity call
1,CN1CCC(=C2c3ccccc3C=Cc3ccccc32)CC1.Cl,active
2,C[C@H](CO)N1C[C@H](C)[C@@H](CN(C)C(=O)Nc2ccccc2)OCCCC[C@H](C)Oc2ccc(NS(=O)(=O)c3ccc(F)cc3)cc2C1=O,inactive
3,COCC(=O)Nc1ccc2c(c1)OC[C@H](C)N(C(=O)Cc1cccnc1)C[C@H](C)[C@@H](OC)CN(C)C2=O,inactive
4,CO[C@H]1O[C@H](COC(=O)NCCCCCC(=O)NO)[C@@H](OC(=O)c2ccccc2)[C@H](OC(=O)Nc2ccccc2-c2ccccc2)[C@@H]1OC(=O)Nc1ccccc1-c1ccccc1,active
5,C[C@H]1CCCCO[C@@H](CN(C)C(=O)Nc2cccc3ccccc23)[C@@H](C)CN([C@@H](C)CO)C(=O)c2cc(NS(=O)(=O)c3cn(C)cn3)ccc2O1,active
6,O=C1CSCCN1,inactive
7,C[N+](C)(C)CCCC[C@@H]1NC(=O)[C@@H]2C[C@H](C(=O)NCCCCCCNC(=O)CS)[C@H](c3ccc(O)cc3)N2C1=O,inactive
8,CN(C)CCOC(c1ccccc1)c1ccccc1.Cl,inactive
9,C[C@@H]1CN([C@@H](C)CO)C(=O)c2cccc(NC(=O)C3CCCCC3)c2O[C@H]1CN(C)S(=O)(=O)c1cn(C)cn1,inactive
10,C[C@@H]1CN([C@@H](C)CO)C(=O)Cc2cc(NC(=O)Nc3ccc(C(F)(F)F)cc3)ccc2O[C@H]1CN(C)Cc1ccc2c(c1)OCO2,active
11,CN(C)CC(=O)N1CC(=O)N2[C@H](CO)[C@@H](c3ccc(C#Cc4cccnc4)cc3)[C@H]2C1,inactive
12,Cc1ccc(S(=O)(=O)N(C)C[C@H]2Oc3ccc(NC(=O)Nc4ccc(C(F)(F)F)cc4)cc3CC(=O)N([C@@H](C)CO)C[C@@H]2C)cc1,active
13,Cc1noc(C)c1NC(=O)Nc1ccc2c(c1)C(=O)N([C@@H](C)CO)C[C@H](C)[C@@H](CN(C)Cc1ccc(C(F)(F)F)cc1)OCCCC[C@H](C)O2,inactive
14,CC(C)NC(=O)Nc1ccc2c(c1)CC(=O)N([C@H](C)CO)C[C@@H](C)[C@@H](CN(C)Cc1ccc(Oc3ccccc3)cc1)O2,active
15,C[C@H]1CN([C@@H](C)CO)C(=O)Cc2cc(NC(=O)Cc3cn(C)c4ccccc34)ccc2O[C@@H]1CN(C)Cc1ccc(C(F)(F)F)cc1,active
16,CO[C@@H]1CN(C)C(=O)c2ccc(NC(=O)NC(C)C)cc2OC[C@H](C)N(Cc2ccc(-c3ccccn3)cc2)C[C@@H]1C,inactive
17,COc1ccc(S(=O)(=O)Nc2ccc3c(c2)C(=O)N([C@H](C)CO)C[C@@H](C)[C@@H](CN(C)Cc2ccc(-c4ccccc4)cc2)O3)cc1,active
18,C=C1COC(=O)[C@@H]2[C@@H](CO)[C@@H](O)C[C@H]12,inactive
19,C[C@@H]1CCCCO[C@@H](CN(C)S(=O)(=O)c2cccs2)[C@@H](C)CN([C@H](C)CO)C(=O)c2cc(NC(=O)Nc3cccc4ccccc34)ccc2O1,inactive
20,COc1ccc(S(=O)(=O)N(C)C[C@H]2Oc3ccc(NC(=O)CCCN(C)C)cc3C(=O)N([C@H](C)CO)C[C@@H]2C)cc1,inactive
